Screens from PubChem BioAssay.
An excerpt weighted towards active compounds, which were near 3.9% of everything screened.
D1 antagonist: blocks dopamine activation of the human D1 receptor | P21728 | HEK293 TREx D1 cells, calcium flux, dopamine EC80; hits give low values | activity change, negative = inhibition, % at 10 µM | 360,000 tested, 3.2% active | AID 504652; in the data active means activity change below about -30%; further: on the % scale 0 is the no-effect control and ±100 the full control effect
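Inducible Hek293 Trex D1 cells (tetracycline, overnight, 30 C). Calcium dye 30–90 min RT. Antagonist mode: EC80 dopamine added after 180 s compound read.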
USP2a inh: inhibitors of human ubiquitin-specific protease USP2a; USP2 core, Ub-CHOP2 coupled fluorogenic reporter, 485/531; O75604; AID 463254; Potency, µM (top dose mostly 38.3 µM), for inactives: at the highest dose activity change, negative = inhibition, hits mostly inhibitors; 330,000 tested, 0.01% active;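 further: potency means the concentration at half of the fitted maximal effect; plate controls were DMSO wells for no effect and full inhibition by NEM control for full effect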
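Cell-free coupled assay: 10nM USP2 core preincubated 30min RT with compound in Tris-HCl pH 8.0/CaCl2/CHAPS buffer, then 25nM Ub-CHOP2 and 25nM reporter substrate; fluorescence (Ex 485/Em 531) read after 60min RT, normalized to NEM inhibition, concentration-response curves fitted.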
GALK inh: blocks human galactokinase activity | 270,000 tested, 0.007% active | P51570 | Potency, µM (titrated, usually from 57.5 µM), inactives show at the top dose activity change, negative = inhibition, usual class: inhibitors | Purified GALK, Kinase-Glo residual ATP luminescence; further: potency means the concentration at half of the fitted maximal effect; on the % scale 0 is the no-effect control and ±100 the full control effect
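Human GALK (5 nM) with 35 uM ATP and 100 uM galactose in 20 mM HEPES pH 8.0, 5 mM MgCl2, 60 mM NaCl, 1 mM DTT, 0.01% BSA. After 1 h at room temperature, leftover ATP was read by Kinase-Glo Plus luminescence.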
D1 PAM: enhances dopamine response at the human D1 receptor; potentiation, % at 10 µM; P21728; HEK293 TREx D1 cells, calcium flux, dopamine EC20 potentiation; AID 504651; 360,000 tested, 0.036% active; in the data active means potentiation above about 30%; further: 0% is about no effect
Eya2 phos inh: inhibitors of human Eya2 phosphatase activity; O00167; recombinant Eya2, OMFP fluorescence dephosphorylation (OMFP is methylfluorescein phosphate); Potency, µM (highest dose often 76.9 µM), for the others: at the top dose activity, negative = inhibition, most hits filed as inhibitors; 330,000 tested, 0.006% active; further: potency means the concentration at half of the fitted maximal effect; on the % scale 0 is the no-effect control and ±100 the full control effect
Target sequence (O00167 whole entry, looked up): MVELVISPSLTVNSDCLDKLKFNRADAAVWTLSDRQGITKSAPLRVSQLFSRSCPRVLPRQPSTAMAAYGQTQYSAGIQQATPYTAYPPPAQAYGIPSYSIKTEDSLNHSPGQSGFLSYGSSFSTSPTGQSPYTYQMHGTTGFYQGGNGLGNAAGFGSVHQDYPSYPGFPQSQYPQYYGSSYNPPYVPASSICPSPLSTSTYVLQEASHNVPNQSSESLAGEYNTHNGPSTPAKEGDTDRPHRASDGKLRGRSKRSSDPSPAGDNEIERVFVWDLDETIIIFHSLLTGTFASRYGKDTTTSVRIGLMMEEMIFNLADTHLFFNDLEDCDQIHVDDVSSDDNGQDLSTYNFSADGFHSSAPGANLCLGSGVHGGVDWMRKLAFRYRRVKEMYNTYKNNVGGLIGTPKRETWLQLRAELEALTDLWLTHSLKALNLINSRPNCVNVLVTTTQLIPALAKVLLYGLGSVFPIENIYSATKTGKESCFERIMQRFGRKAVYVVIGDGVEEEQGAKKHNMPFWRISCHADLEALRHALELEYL
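Eya2 (0.2 uM) preincubated 10 min at ambient with compound, then OMFP substrate added at 50 uM; 10 min reaction in 50 mM HEPES pH 7.5, 50 mM NaCl, 5 uM MgCl2, 0.05% BSA, 1 mM DTT. Fluorescence read at Ex 485/Em 525 nm.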
D1 ag: human D1 receptor agonism; AID 504660; activation, % at 2 µM; 360,000 tested, 1% active; HEK293 T-REx D1 cells, calcium flux, agonist mode; P21728; in the data active means activation above about 30%; further: 0% is about no effect
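Tetracycline-induced HEK293 TREx D1 cells, force-coupled to calcium signalling, were dye-loaded with a no-wash calcium kit. Compound was pin-added after a 10 s baseline. Fluorescence was read kinetically at 1 cycle/s for 180 s, with calcium rises flagged as agonism.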
An asterisk follows results filed as active; ? = inconclusive; . = not tested or not shown. Unless noted, the call rests on the fitted dose curve; in most records, active means well fitted inhibition curve with a large enough effect; inconclusive means small, poorly fitted or top-dose-only effect, or effect the other way; inactive means flat fitted curve, though single readings scatter.

SMILES	D1 antagonist	USP2a inh	GALK inh	D1 PAM	Eya2 phos inh	D1 ag
COc1ccc(C2=NOC(CN3C(=O)c4ccccc4S3(=O)=O)C2)cc1 (configuration not stated)	-27	-1%	1%	-7	8%	18
Cc1nc(-c2ccccc2)sc1C1(C)CC(c2cccc([N+](=O)[O-])c2)=NO1 (configuration not stated)	-42*	11%	-1%	-1	-4%	2
COc1ccc(NC(=O)Nc2ccc(F)c(Cl)c2)cc1	-49*	1%	9%	-9	2%	22
O=C(COc1ccc(Cl)cc1)NCc1nnc(SCC(=O)NC2CCCCC2)o1	-33*	3%	0%	-5	7%	20
Cc1ccccc1C(=O)Nc1sc2c(c1C(=O)N1CCCCC1)CCC(C)C2 (configuration not stated)	-2	.	.	0	.	3
CN(c1ccccc1)S(=O)(=O)c1ccc(Cl)c(C(=O)Nc2nc3ccccc3[nH]2)c1	-27	-8%	-3%	1	-18%	2
CCOC(=O)c1c(NC(=O)/C=C/c2ccc(OCC)cc2)sc(C)c1C	-80*	.	.	-3	.	3
Cc1ccc(-c2nnc(Nc3ccccc3)c3ccccc23)cc1S(=O)(=O)NCC1CCCO1 (configuration not stated)	1	1%	3%	0	-10%	0
O=C(NCCc1ccc(Cl)cc1)c1ccc(=O)[nH]c1	-6	-2%	-1%	-2	-8%	2
O=C(c1cc(COc2ccccc2)on1)N1CCCC(OCc2cccnc2)C1 (configuration not stated)	0	0%	-2%	0	-15%	7
COC(=O)c1ccc(S(=O)(=O)N(Cc2ccccc2)Cc2ccccc2)n1C	-40*	-3%	-4%	-4	-3%	11
Cc1cccc(CSc2nnc(-c3cccs3)n2Cc2ccco2)c1	-36*	-1%	-2%	-9	-13%	9
Cc1ccc(NC(=S)NC2CCN(Cc3ccccc3)CC2)cc1C	-82*	4%	-2%	-12	15%	21
COC(=O)c1ccc(NC(=O)c2cc(S(=O)(=O)N3CCc4ccccc43)cn2C)cc1	6	.	.	-5	.	0
CCC(Oc1ccccc1F)C(=O)N1CCC(c2nc3ccccc3s2)CC1 (configuration not stated)	-18	.	.	-2	.	36*
CCOC(=O)c1[nH]c(C)c(CCC(=O)NCc2ccc(CC)cc2)c1C	-5	.	.	0	.	-1
CC1(C)CC(NC(=O)CSc2ccccc2)CC(C)(C)N1	-34*	3%	-1%	-1	-6%	1
Cc1cc(C)n(-c2ccc(C(=O)Nc3cccnc3Cl)cc2)n1	-41*	2%	2%	-12	14%	5
COc1ccc(CNc2ncnc3c2[nH]c2ccccc23)cc1	-42*	-2%	8%	-2	-4%	33*
C[C@@H]1C=C(C(=O)N2CCN(Cc3ccc4c(c3)OCO4)CC2)O[C@H](OCCCCO)C1	-38*	1%	2%	-4	-6%	0
O=C(CCC(=O)OCC(F)(F)C(F)F)Nc1ccc(F)cc1F	-60*	-3%	1%	-4	4%	3
CCOC(=O)N1CCC(N2CCN(S(=O)(=O)c3ccc(C)cc3)CC2)CC1	-8	4%	-1%	3	-4%	-2
C#CCNC(=O)C1=C[C@H](c2ccc(Br)cc2)C[C@H](OCc2ccc(CO)cc2)O1	20	0%	-2%	-4	2%	5
Cc1ccc2c(c1)-c1c(cnn1CC(=O)N1CCN(c3ccccc3F)CC1)CO2	46	.	.	8	.	1
Cc1ccccc1C(=O)Nc1ccnn1C1CCN(C(=O)c2ccoc2)CC1	-45*	2%	5%	-5	-8%	4
SMILES	D1 antagonist	USP2a inh	GALK inh	D1 PAM	Eya2 phos inh	D1 ag
CC(=O)c1cccc(NC(=O)c2cc(-c3cccs3)on2)c1	-1	1%	7%	-9	5%	5
CN(CCCNC(=O)C1CCCN(S(=O)(=O)c2cnc[nH]2)C1)c1ccccc1 (configuration not stated)	11	3%	1%	-3	-16%	2
COc1cccc2cc(C(=O)NCCc3c(C)[nH]c4ccc(Br)cc34)c(=O)oc12	6	.	.	3	.	0
Cc1ccc(-n2ncc3c(NCCCN4CCOCC4)ncnc32)cc1Cl	-24	.	.	-4	.	7
C=C(C)n1c(=O)n(Cc2ccc(C)cc2)c2ccccc21	0	-1%	2%	-1	-22%	-1
CN(C)CCCN(C(=O)c1ccco1)c1nc(-c2ccc(Cl)cc2)cs1	-42*	-4%	4%	-6	2%	33*
CC(=O)N1CCN(c2ccc(NCc3ccc(C)cc3)cc2)CC1	-7	3%	3%	-2	-4%	6
CC(C)(C)NC(=O)C(OC(=O)c1ccco1)c1ccccc1F (configuration not stated)	-38*	0%	1%	-3	-4%	-1
CCc1ccc(C(=O)CCC(=O)Nc2ccc(OC)c(S(=O)(=O)N3CCCCC3)c2)cc1	-41*	0%	.	.	0%	7
O=S(=O)(c1ccc(NC(=S)N/N=C/c2ccc(N3CCOCC3)cc2)cc1)N1CCOCC1	-44*	-9%	1%	-7	7%	2
Cn1c(O)c(/C=C2\C=Nc3ccccc32)sc1=Nc1ccc(C(=O)O)cc1	-5	2%	.	-3	13%	2
CCC(C)NC(=O)c1cnn(-c2cccc(F)c2)c1-n1cccc1 (configuration not stated)	-14	.	.	-5	.	1
CCOC(=O)CCP(=O)(O)C(O)c1ccc(OC)cc1 (configuration not stated)	-1	-2%	4%	-3	4%	1
CCc1ccc(S(=O)(=O)c2nnn3c2nc(NC2CCCC2)c2sccc23)cc1	-32*	.	.	-6	.	4
Cc1ccc(NC(=O)CCOc2ccccc2)c(C)c1	2	7%	2%	0	?	1
